Our source for the residual activity values is ChEMBL document CHEMBL2218924, “A broad activity screen in support of a chemogenomic map for kinase signalling research and drug discovery” (Biochem J, 2013).

Each structure is given as a SMILES string.

For experiment [1], the target named is T1, Ephrin type-A receptor 3 (Homo sapiens) (UniProt P29320).
T1 sequence (whole entry): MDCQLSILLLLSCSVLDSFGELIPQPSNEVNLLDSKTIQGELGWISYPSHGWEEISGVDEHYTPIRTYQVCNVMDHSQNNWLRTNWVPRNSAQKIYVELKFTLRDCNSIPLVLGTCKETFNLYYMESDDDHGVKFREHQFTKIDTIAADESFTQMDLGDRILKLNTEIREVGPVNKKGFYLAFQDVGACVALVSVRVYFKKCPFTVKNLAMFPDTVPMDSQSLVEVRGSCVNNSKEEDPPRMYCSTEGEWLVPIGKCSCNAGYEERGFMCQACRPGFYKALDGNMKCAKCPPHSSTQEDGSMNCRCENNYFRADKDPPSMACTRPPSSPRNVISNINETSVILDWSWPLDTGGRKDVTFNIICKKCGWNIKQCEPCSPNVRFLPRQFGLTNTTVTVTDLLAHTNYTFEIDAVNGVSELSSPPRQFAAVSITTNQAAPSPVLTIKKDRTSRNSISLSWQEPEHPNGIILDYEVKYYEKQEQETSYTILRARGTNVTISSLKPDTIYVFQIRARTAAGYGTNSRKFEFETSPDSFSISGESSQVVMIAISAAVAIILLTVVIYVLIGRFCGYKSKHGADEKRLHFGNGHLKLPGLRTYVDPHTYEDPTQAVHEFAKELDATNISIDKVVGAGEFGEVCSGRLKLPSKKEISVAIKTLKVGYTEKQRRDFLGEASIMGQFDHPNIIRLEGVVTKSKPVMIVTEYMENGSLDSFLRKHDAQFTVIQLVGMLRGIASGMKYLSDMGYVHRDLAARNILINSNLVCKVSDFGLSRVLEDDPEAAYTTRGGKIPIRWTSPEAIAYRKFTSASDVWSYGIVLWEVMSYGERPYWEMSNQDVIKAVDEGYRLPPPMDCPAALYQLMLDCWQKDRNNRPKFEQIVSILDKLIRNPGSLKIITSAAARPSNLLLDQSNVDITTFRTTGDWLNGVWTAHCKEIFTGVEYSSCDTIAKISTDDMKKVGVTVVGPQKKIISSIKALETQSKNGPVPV
To be noted: at 10 µM.

Experiment [2] addresses Ephrin type-A receptor 4 (Homo sapiens) (UniProt P54764). To be noted: at 1 µM.
The target is the same in experiment [3]. The conditions noted are these: at 10 µM.
Experiment [4] concerns the target Ephrin type-A receptor 5 (Homo sapiens) (UniProt P54756). The conditions noted are these: at 1 µM.
The target is the same in experiment [5]. To be noted: at 10 µM.
The target of experiment [6] is Ephrin type-A receptor 7 (Homo sapiens) (UniProt Q15375). To be noted: at 1 µM.
Chain of Ephrin type-A receptor 7 (Homo sapiens) (Q15375 28-998 limits assumed): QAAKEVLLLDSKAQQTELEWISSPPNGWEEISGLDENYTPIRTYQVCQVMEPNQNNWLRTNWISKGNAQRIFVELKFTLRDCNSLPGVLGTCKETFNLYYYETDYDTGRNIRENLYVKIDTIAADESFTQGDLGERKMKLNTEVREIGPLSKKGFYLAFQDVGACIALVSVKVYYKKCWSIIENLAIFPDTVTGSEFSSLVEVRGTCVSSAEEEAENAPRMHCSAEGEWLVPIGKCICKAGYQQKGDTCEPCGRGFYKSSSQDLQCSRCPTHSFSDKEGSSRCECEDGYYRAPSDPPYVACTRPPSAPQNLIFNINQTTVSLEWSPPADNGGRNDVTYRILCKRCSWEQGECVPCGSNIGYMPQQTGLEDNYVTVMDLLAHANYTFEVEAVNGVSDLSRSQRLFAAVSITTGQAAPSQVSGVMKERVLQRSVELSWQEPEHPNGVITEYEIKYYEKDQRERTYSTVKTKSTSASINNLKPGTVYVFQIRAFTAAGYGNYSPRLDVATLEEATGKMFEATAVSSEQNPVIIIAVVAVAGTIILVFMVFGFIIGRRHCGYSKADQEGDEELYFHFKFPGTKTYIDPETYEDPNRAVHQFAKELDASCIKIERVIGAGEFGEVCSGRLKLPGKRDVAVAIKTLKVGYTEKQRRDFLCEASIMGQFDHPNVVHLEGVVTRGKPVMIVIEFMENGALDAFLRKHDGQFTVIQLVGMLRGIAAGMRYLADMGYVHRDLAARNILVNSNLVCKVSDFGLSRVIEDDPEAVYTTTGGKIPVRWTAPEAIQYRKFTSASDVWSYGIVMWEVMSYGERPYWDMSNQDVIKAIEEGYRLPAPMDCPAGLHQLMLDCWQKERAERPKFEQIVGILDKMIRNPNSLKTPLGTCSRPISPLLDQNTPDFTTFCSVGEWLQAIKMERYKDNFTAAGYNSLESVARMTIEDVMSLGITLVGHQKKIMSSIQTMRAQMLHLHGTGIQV
For experiment [7] the target is unchanged. To be noted: at 10 µM.
Experiment [8] addresses T2, Ephrin type-A receptor 8 (Homo sapiens) (UniProt P29322).
T2 sequence (whole entry): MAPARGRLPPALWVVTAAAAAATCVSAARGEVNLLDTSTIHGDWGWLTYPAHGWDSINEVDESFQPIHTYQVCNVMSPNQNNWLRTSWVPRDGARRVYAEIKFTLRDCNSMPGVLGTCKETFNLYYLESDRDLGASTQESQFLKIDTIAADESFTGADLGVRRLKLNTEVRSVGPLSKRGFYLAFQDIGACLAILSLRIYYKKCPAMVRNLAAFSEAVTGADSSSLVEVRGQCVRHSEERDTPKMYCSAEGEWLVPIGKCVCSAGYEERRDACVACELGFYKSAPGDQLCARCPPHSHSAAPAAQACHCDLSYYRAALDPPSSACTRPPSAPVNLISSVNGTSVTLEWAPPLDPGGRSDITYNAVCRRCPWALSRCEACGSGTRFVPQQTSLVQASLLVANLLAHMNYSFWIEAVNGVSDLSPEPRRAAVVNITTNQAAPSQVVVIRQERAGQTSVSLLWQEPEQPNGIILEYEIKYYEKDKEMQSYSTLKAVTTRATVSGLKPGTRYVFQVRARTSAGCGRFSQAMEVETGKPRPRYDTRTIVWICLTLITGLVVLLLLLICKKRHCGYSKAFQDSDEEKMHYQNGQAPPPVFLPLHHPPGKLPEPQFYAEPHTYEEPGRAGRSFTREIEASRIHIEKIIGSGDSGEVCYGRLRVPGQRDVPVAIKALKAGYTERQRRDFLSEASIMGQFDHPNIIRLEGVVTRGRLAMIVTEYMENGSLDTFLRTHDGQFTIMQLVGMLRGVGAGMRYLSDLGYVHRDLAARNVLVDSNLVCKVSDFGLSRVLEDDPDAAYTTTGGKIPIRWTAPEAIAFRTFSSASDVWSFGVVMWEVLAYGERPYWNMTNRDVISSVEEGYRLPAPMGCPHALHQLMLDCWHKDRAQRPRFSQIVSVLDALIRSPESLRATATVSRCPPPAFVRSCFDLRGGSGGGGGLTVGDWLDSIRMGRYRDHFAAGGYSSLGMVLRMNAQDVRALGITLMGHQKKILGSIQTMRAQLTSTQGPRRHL
To be noted: at 1 µM.

For experiment [9], the target named is T2, Ephrin type-A receptor 8 (Homo sapiens). To be noted: at 10 µM.
Experiment [10] deals with T3, Ephrin type-B receptor 1 (Homo sapiens) (UniProt P54762).
T3 sequence (whole entry): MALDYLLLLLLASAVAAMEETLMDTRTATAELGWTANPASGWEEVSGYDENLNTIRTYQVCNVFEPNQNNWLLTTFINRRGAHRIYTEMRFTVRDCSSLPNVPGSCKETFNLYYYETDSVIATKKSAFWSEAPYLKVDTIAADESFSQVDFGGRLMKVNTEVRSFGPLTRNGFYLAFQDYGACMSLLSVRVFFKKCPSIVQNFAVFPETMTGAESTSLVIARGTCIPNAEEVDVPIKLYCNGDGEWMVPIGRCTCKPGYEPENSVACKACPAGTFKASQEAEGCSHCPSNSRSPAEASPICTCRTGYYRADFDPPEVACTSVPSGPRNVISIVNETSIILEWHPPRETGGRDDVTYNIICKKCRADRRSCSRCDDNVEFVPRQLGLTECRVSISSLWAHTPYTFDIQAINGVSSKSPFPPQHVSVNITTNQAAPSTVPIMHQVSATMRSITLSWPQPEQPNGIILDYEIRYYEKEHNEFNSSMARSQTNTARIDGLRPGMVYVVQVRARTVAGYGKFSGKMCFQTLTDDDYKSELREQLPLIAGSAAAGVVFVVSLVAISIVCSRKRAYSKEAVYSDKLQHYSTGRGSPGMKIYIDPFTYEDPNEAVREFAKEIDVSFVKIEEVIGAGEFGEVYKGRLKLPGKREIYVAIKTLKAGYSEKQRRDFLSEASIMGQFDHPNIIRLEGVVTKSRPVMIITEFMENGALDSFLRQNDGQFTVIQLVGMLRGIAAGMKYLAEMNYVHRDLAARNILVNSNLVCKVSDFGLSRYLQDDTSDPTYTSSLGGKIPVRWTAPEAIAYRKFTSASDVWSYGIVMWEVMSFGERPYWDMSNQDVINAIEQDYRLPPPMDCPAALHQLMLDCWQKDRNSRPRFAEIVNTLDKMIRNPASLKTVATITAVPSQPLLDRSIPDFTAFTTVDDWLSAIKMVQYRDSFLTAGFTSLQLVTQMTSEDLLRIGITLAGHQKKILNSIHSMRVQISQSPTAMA
The conditions noted are these: at 1 µM.

Chain of Ephrin type-A receptor 5 (Homo sapiens) (P54756 whole entry): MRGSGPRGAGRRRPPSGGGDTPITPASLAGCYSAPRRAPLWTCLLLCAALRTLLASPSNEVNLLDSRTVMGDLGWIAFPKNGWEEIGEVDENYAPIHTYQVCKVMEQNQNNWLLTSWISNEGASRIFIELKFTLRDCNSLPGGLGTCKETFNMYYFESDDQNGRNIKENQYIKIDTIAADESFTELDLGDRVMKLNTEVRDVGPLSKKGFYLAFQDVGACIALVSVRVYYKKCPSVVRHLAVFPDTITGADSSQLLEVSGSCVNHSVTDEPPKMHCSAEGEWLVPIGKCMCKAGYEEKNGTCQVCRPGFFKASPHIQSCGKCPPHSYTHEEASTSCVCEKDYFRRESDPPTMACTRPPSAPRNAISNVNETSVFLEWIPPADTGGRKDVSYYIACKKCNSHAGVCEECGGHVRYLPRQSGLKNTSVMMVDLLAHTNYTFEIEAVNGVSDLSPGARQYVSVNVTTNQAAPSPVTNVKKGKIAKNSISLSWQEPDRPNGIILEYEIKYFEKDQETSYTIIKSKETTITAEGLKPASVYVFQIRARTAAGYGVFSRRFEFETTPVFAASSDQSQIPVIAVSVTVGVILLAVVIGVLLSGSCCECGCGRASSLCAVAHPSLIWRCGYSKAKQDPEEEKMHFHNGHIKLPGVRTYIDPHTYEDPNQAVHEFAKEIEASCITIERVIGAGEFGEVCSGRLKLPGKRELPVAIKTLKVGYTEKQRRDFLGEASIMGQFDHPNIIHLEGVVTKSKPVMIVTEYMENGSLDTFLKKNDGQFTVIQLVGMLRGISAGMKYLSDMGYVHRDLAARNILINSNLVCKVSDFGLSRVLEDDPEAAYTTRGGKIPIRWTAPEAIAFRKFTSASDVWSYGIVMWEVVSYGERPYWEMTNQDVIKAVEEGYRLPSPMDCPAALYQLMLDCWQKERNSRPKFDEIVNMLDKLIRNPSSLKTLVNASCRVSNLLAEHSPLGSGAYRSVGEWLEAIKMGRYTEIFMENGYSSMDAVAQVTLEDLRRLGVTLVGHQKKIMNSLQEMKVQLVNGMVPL
Chain of Ephrin type-A receptor 4 (Homo sapiens) (P54764 whole entry): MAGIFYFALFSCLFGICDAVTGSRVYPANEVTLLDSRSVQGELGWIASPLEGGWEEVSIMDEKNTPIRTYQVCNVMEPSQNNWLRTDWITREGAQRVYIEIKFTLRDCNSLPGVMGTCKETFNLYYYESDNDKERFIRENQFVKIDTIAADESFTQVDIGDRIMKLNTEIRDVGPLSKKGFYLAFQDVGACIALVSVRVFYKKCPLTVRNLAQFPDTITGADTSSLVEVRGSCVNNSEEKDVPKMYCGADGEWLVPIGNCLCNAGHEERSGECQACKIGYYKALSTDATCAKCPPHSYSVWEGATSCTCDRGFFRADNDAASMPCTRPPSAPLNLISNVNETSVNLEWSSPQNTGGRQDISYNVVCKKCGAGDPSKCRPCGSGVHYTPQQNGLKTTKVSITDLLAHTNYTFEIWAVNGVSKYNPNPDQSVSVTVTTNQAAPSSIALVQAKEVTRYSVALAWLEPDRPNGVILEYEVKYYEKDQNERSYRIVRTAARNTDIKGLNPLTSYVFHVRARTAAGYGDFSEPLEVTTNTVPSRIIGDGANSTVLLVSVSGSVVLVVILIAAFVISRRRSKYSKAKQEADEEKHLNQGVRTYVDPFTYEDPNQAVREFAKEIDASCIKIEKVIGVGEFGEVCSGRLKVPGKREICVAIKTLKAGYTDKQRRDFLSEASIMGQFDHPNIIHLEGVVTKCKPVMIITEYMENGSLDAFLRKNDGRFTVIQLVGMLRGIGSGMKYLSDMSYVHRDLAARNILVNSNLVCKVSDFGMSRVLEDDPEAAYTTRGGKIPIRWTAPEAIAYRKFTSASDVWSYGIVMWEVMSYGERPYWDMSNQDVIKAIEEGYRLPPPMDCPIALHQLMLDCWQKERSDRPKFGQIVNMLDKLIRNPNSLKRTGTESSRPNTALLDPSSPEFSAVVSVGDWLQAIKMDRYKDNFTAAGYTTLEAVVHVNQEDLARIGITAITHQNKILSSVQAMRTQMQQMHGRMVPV

What is called residual activity is the signal under treatment as a percentage of the control signal. `O=C(Nc1cccc(Nc2cc(Nc3cccc(C(F)(F)F)c3)ncn2)c1)C1CC1`: the residual activity is 114% in experiment [1]; 113% in experiment [2]; 103% in experiment [3]; 98% in [4]; 87% in experiment [5]; 95% in experiment [6]. The residual activity amounted to 86% in experiment [7], 98% in experiment [8], 90% in experiment [9] and 98% in experiment [10].
